Source: PubChem
Sampled rows, rich in hits. Any-hit rate of the full collection: about 1.8%.
LGR2 inh: inhibitors of bursicon-induced LGR2 CRE-luciferase signal, primary screen, cell-based, HEK293, CRE-luciferase reporter, bursicon stimulation. bursicon-stimulated, 4 h. inhibition, % at 9.99 µM. actives 0.35% (n = 380,000);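 active = drop in luminescence signal, shown as inhibition above about 50% in the replicate tests, limit read from the data, passing the limit was not always enough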;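 also: agonist challenge used bursicon conditioned medium at about half maximal strength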
INS-1E GSIS act: GLuc luminescence reporter in INS-1E cells, primary screen for activators of glucose-dependent secretion of insulin; activation, % at 16.6 µM; actives 0.61% (n = 370,000); AID 743287, 2014; INS-1E GLuc reporter insulin secretion, 2-3 h;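 active = lowest replicate activation of at least 40%, so every replicate reaches that level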;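 also: 0% = median of neutral control wells and 100% = median of IBMX positive control wells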
RAD52 anneal inh: RAD52 DNA annealing inhibitors, primary screen, biochemical, FRET, single point, set 2; recombinant RAD52 DNA annealing, FRET fluorescence; inhibition, % at 18.7 µM; actives 0.46% (n = 360,000);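 active = every replicate showing at least 50% inhibition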
Target sequence (P43351 whole entry, looked up): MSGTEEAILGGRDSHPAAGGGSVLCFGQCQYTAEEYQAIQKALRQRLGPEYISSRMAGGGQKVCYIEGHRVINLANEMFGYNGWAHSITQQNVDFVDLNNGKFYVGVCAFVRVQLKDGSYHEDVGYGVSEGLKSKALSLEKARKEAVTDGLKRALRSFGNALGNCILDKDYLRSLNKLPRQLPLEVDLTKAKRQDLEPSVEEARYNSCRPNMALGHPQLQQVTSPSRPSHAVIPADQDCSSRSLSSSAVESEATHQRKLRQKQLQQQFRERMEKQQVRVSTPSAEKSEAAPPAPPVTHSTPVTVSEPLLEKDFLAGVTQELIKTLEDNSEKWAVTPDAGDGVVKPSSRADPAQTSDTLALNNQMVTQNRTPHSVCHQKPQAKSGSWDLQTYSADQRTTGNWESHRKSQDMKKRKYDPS
CFTR F508del cor: F508del CFTR correction, initial screen, CFBE line, single point. CFBE cells, YFP halide quenching; stimulated with forskolin plus potentiator P3; % fluorescence drop versus neutral controls. activity (quench increase), % at 7.58 µM. actives 0.36% (n = 350,000);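 active = mean added fluorescence quench of at least 8% versus neutral control, with both replicates also reaching 8%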;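 also: cells transiently co-express mutant CFTR-F508del with the halide-sensitive YFP; corrector assay measuring rescue of mutant channel to the surface after 24 h compound exposure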
EWS-Fli inh: EWS/Fli-driven NR0B1 reporter inhibitors, primary screen, A673 cells, NR0B1 luciferase, luminescence, MLPCN library; viability-normalised; inhibition, % at 12.6 µM; actives 0.67% (n = 350,000); AID 651661, 2012;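 active = mean inhibition of at least 50% after viability correction, with every replicate also passing that limit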;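 also: firefly luciferase signal divided by Alamar Blue viability fluorescence both relative to DMSO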
RAD54 inh: inhibitors of human RAD54 branch migration, primary screen, biochemical, fluorescence, single point. DNA repair and recombination protein RAD54-like (Homo sapiens), Q92698. RAD54 Holliday junction branch migration, FAM/BHQ fluorescence. inhibition, % at 10.4 µM. actives 0.14% (n = 360,000). AID 602329, 2012;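 active = mean normalized replicate activity at least 40 and at least half of replicates scoring 40 or more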;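 also: 0% = median of neutral control wells and 100% = median of positive control wells; inhibitors cause a drop in the FAM fluorescence signal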
RAD52 DNA ctr: DNA-binding compounds via dye displacement, dose response, artefact control for RAD52 inhibitor project, biochemical, fluorescence polarization, cherry-pick; AC50, µM; AID 652128, 2013; actives 8% (n = 1,000); shares compounds with RAD52 anneal inh; Salmon sperm DNA/acridine orange FP displacement;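 active = fitted half-maximal concentration for signal loss at or below twice the highest dose tested, in every separate run, actives reach about 64 µM in these data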
* = called active by the depositor; i = inactive; nt = not tested or not shown; ! = not active in a repeat.

SMILES	LGR2 inh	INS-1E GSIS act	RAD52 anneal inh	CFTR F508del cor	EWS-Fli inh	RAD54 inh	RAD52 DNA ctr
C=CCN1C(=O)NC(=O)/C(=C/c2cc3c4c(c2)CCCN4CCC3)C1=O	-1	7	-68	nt	3	nt	nt
CC12CNCC(C)(CNC1)C2O (centres undefined)	-6	1	57*	0	5	26	i
OC12ONC(c3ccccn3)C1N1CCC2CC1 (centres undefined)	-1	12	80*	-2	-17	19	i
C(#CCN1CCCC1)CN1CCCC1	11	7	-2	-4	0	-8	nt
CCCOP(=O)(OCCC)C(NC(=O)c1cc(OC)c(OC)c(OC)c1)c1ccccc1 (centres undefined)	7	-18	5	-7	5	1	nt
CC(C)N1CCN(c2ccc(O)cc2)CC1	0	-2	83*	nt	-6	19	i
Clc1ccc2sc(C3CCNCC3)nc2c1	-68	-10	56*	1	-90	4	i
Cc1cc(N2CCNC[C@@H]2C)ccc1N1CC[C@@H](O)C1	-7	nt	96*	-2	-3	nt	i
CC(=NCCc1ccccc1)c1c(O)[nH]c(=O)[nH]c1=O	0	nt	4	-3	11	nt	nt
CN1CC[C@@H]2CN[C@H](c3ccccc3Br)C[C@@H]21	-12	17	71*	-3	0	nt	i
CN(CCc1ccccc1)Cc1c[nH]c2ccccc12	8	-54	-14	3	48	-4	nt
CCOc1ccc(C(C)=O)cc1Cn1ccsc1=N	-4	19	64*	1	4	12	i
COc1ccc(CCN)cc1O	-8	4	-6	-4	-2	-16	nt
CC(Cc1ccccc1)NC(N)=O (centres undefined)	7	-2	-4	1	-9	0	nt
Cc1[nH]c2ccccc2c1C1=CCNCC1	4	-10	65*	3	-2	2	i
NCCc1cc(O)c(O)cc1O	7	nt	90*!	0	12	-3	i
